“And” between values parts separate entries of the source, which are not always exact repeats. Equal entries are not always repeated. Results filed as inconclusive are left out. Entries that show only a call come without a potency. The source made the active and inactive calls. The call rests on the fitted dose curve; in most records, active means well fitted inhibition curve with a large enough effect in the repeat runs; inconclusive means weak or mixed curves; inactive means flat fitted curve, though single readings scatter.
Test: qHTS assay to identify small molecule HDAC inhibitors (AID 1259364); further: nearly all actives have a fitted effect of over 45% in size
Conditions: HCT-116 HDAC-Glo I/II luminescence, 2 h; series mostly up to 92.4 µM
From the text: U.S. Tox21 Program National Center for Advancing Translational Sciences [NCATS] NIH Chemical Genomics Center [NCGC] U.S. Environmental Protection Agency [EPA] National Institutes of Environmental Health Sciences [NIEHS] National Toxicology Program [NTP] U.S. Food and Drug Administration [FDA] Tox21 Assay Overview: Histone deacetylases (HDACs) are a group of epigenetic enzymes that regulate gene expression by histone deacetylation. HDACs are capable of introducing epigenetic modifications and such aberrations contribute to the onset and progression of several human diseases, thus making HDACs a popular therapeutic target. For identifying endogenous class I/II HDAC inhibitors a homogenous, luminogenic HDAC I/II cell based assay was used to measure the relative activity of class I and II HDACs from cells. Wild type HCT-116 cells were used to screen Tox21 libraries for identifying class I/II HDAC inhibitors.
Tox21 Assay Protocol Summary: HCT-116 cells were dispensed at 1,500 per well in 5uL of culture medium into white solid bottom 1536-well plates (Greiner Bio-One, Monroe, NC) using a Multidrop Combi (Thermo Scientific, Waltham, MA) dispenser. The assay plates were incubated at 37 C and 5% CO2 for an overnight, and then 23nL of compounds dissolved in DMSO and positive control were transferred using a Pintool station (Wako, San Diego, CA). The assay plates were incubated at 37C and 5% CO2 for 2hr. After compound treatment, 4uL of HDAC-Glo reagent (Promega Corporation, Madison, WI) was added to each well of the assay plates using Flying Reagent Dispenser (FRD, Aurora Discovery, San Diego, CA) and incubated the assay plates at room temperature for 30min. The luminescence signal was quantified using a ViewLux plate reader (Perkin Elmer, Shelton, CT).
Potency means the concentration at half of the fitted maximal effect.

Row | Structure (SMILES) | Potency
1 | CC(=O)/C=C/C1=C(C)CCCC1(C)C | inactive
2 | O=C1CCCCCN1 | inactive
3 | O=C(OCc1ccccc1)c1ccccc1 | 15.4 µM (active) and 13.7 µM (active) and 10.6 µM (active)
4 | CC(C)CC(C)CC(O)CC(C)C (stereo not given) | inactive
5 | Cc1cccc2ccccc12 | inactive
6 | NC(=O)NO | inactive
7 | CCOCCO | inactive
8 | Cn1cnc2c1c(=O)[nH]c(=O)n2C | inactive
9 | CC(C)(C)CC(C)(C)c1ccc(O)c(-n2nc3ccccc3n2)c1 | inactive
10 | CC(C)(C)NCC(O)c1ccc(O)c(CO)c1 (stereo not given) | inactive
11 | CCN1CCCC1=O | inactive
12 | C=CCOC(=O)CC(C)C | inactive
13 | O=c1cc[nH]c(=O)[nH]1 | inactive
14 | CN(C)C=O | inactive
15 | C[C@]12CC[C@@H]3c4ccc(O)cc4C[C@@H](CCCCCCCCCS(=O)CCCC(F)(F)C(F)(F)F)[C@H]3[C@@H]1CC[C@@H]2O (stereo not given in full) | inactive
16 | CCOC(=O)C(C)(C)Oc1ccc(Cl)cc1 | inactive
17 | Cc1cnc(NC(=O)C2=C(O)c3ccccc3S(=O)(=O)N2C)s1 | inactive
18 | CCCCC/C(C=O)=C\c1ccccc1 | inactive
19 | N[C@@H](Cc1c[nH]c2ccc(O)cc12)C(=O)O | inactive
20 | CO[C@H]1C=CO[C@@]2(C)Oc3c(C)c(O)c4c(O)c(c(/C=N/N5CCN(C)CC5)c(O)c4c3C2=O)NC(=O)/C(C)=C\C=C[C@H](C)[C@H](O)[C@@H](C)[C@@H](O)[C@@H](C)[C@H](OC(C)=O)[C@@H]1C | inactive

Row | Structure (SMILES) | Potency
21 | OC[C@@H](O)[C@@H](O)[C@H](O)[C@H](O)CO | inactive
22 | COc1ccc(O)cc1 | inactive
23 | CCCCCCCCCCCCCCCCCC(=O)OCC(O)CO (stereo not given) | inactive
24 | O=C(O)CCCCC1CCSS1 (stereo not given) | inactive
25 | CCCCCCCCOc1ccc(C(=O)c2ccccc2)c(O)c1 | inactive
26 | Cc1cccc(C)c1O | inactive
27 | CC(O)COc1ccccc1 (stereo not given) | inactive
28 | C=C(C)OC(C)=O | inactive
29 | O=c1c(-c2ccc(O)cc2)coc2cc(O)cc(O)c12 | 8.49 µM (active) and 6.86 µM (active) and 9.44 µM (active)
30 | COc1ccccc1NC(=O)CC(C)=O | inactive
31 | O=C(O)Cc1cccc2ccccc12 | inactive
32 | Cc1c(N(C)CS(=O)(=O)O)c(=O)n(-c2ccccc2)n1C | inactive
33 | COc1cc2c(c(OC)c1OC)-c1ccc(OC)c(=O)cc1[C@@H](NC(C)=O)CC2 | inactive
34 | CC1=C(/C=C/C(C)=C/C=C/C(C)=C/C(=O)O)C(C)(C)CCC1 | inactive
35 | CC1(C)O[C@@H]2[C@@H](CO[C@@]3(COS(N)(=O)=O)OC(C)(C)O[C@@H]23)O1 | inactive
36 | COC(=O)C1CCC(C(=O)OC)CC1 (stereo not given) | inactive
37 | N[C@@H](Cc1c[nH]c2ccccc12)C(=O)O | inactive
38 | Cc1c(N(C)C)c(=O)n(-c2ccccc2)n1C | inactive
39 | CC(=O)c1ccc(S(=O)(=O)NC(=O)NC2CCCCC2)cc1 | inactive
40 | C[C@]12C[C@H](O)[C@H]3[C@@H](CCC4=CC(=O)CC[C@@]43C)[C@@H]1CC[C@@H]2C(=O)CO | inactive
